This note sets out measurements from PubChem BioAssay AID504333 (National Center for Advancing Translational Sciences (NCATS), 2011).

The campaign covered roughly 360,000 compounds. About 16,000 (4.4%) were called active. Another 9% or so got no clear call; they are omitted. Shown is part of a subset that was picked to be rich in actives. Values without a mark were called inactive. Calls come from the whole dose curve; as a rule, active = well fitted inhibition curve with a large enough effect; inconclusive = small, poorly fitted or top-dose-only effect; inactive = no such curve, though single readings can be large or run the other way.
% is set by controls: 0 for no effect and ±100 for the full control effect; potency is the fitted concentration of half-maximal effect.

Bromodomain adjacent to zinc finger domain protein 2B (Homo sapiens), sequence (Q9UIF8 whole entry, looked up, the tested form may be a part): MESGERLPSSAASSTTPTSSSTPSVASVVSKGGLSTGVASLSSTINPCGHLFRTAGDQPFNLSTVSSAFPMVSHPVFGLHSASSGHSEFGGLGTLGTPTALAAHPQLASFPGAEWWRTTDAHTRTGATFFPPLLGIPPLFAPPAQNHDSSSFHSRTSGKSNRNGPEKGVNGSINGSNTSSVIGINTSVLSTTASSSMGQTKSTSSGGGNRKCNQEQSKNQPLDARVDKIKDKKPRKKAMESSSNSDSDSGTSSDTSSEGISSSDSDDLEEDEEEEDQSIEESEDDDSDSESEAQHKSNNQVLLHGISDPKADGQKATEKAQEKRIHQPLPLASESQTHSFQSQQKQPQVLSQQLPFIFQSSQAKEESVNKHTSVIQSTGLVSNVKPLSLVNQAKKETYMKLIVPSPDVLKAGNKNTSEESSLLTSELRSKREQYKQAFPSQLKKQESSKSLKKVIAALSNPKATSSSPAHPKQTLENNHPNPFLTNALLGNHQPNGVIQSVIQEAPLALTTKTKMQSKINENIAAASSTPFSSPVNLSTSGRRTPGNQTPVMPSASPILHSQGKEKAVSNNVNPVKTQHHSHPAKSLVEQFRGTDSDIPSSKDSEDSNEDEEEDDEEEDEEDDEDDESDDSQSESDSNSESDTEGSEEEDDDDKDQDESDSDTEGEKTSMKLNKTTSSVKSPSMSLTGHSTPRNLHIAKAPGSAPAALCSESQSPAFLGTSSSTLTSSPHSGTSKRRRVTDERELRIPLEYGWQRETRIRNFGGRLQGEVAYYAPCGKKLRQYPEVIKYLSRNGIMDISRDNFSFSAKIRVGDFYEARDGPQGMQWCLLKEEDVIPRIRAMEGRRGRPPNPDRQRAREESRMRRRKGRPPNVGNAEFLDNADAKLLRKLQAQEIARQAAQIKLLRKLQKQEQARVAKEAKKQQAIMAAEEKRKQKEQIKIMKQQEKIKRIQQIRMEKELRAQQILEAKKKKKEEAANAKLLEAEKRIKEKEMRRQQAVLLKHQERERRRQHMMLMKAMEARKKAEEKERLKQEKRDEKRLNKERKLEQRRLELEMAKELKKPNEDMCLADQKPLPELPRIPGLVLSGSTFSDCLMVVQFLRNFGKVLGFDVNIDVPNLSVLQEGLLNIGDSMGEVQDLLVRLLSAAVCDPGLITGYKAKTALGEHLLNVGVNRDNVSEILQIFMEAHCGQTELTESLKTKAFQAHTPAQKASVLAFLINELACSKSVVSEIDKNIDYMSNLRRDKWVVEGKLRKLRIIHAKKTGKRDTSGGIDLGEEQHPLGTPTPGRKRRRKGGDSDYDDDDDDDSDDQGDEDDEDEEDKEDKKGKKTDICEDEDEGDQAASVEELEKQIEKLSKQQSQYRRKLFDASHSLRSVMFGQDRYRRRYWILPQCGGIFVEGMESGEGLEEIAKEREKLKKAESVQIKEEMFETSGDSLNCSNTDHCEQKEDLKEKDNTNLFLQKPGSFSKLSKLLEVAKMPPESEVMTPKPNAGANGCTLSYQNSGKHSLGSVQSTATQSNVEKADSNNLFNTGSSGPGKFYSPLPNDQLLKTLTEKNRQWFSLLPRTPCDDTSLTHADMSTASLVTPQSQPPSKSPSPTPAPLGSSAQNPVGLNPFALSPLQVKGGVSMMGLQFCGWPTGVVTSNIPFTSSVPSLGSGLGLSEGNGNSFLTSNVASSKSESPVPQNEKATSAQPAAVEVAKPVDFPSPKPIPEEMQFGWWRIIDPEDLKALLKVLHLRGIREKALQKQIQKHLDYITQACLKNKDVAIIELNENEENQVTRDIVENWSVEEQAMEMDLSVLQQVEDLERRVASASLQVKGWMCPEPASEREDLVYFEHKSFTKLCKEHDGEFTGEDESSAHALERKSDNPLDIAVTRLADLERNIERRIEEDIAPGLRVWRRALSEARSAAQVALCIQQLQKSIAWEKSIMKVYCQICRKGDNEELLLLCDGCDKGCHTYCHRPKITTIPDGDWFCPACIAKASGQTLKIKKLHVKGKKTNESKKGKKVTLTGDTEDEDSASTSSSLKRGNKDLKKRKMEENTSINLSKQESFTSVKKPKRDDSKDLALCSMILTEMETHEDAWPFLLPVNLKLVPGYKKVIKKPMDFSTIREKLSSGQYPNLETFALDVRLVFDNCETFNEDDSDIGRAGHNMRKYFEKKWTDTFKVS

This test addresses Bromodomain adjacent to zinc finger domain protein 2B (Homo sapiens) (UniProt Q9UIF8). The test is described as follows: qHTS Assay for Inhibitors of BAZ2B. Note: nearly all actives have a fitted effect of over 60% in size. As to conditions: AlphaScreen BAZ2B-H3K14Ac peptide displacement; series mostly up to 114 µM; activity change, negative = inhibition: at the top concentration. The source says: BAZ2B (bromodomain adjacent to zinc finger domain, 2B) belongs to a family of ubiquitously expressed bromodomain containing proteins, which biological function has not yet been elucidated. […] The interaction of BAZ2B with ISWI mediated by the BAZ1 motif has recently been described. […] The protocol is based on the AlphaScreen (PerkinElmer) displacement assay developed by NCGC [5], but uses the peptide ligand Biot-H3K14Ac, a high affinity binding partner for BAZ2B, in an AlphaScreen format. Although AlphaScreen has significant advantages with its utility in a variety of epigenetic target assays, the primary screening data provided in this deposition should be used with caution due to the prevalence of screening artifacts. The top compound concentration tested was 110uM in this assay, which increases number of actives and potential artifacts. An AlphaScreen counterscreen is highly recommended to be run against any putative actives to eliminate non-specific artifacts. Alternatively, one can use other AlphaScreen assays in PubChem to filter out promiscuous hits. Eberharter, A. et al. ACF1 improves the effectiveness of nucleosome mobilization by ISWI through PHD-histone contacts. The EMBO journal 23, 4029-4039. 2004. PMID: 15457208 [2] Jones, M.H. et al. A novel family of bromodomain genes. Genomics 63, 40-45. 2000. PMID: 10662543 [3] Yasgar, et al. Compound Management for Quantitative High-Throughput Screening. JALA. 2008 Apr;13(2):79-89. PMID: 18496600 [4] Inglese, et al. Quantitative high-throughput screening: a titration-based approach that efficiently identifies biological activities in large chemical libraries. Proc Natl Acad Sci. 1;103(31):11473-8. 2006. PMID: 16864780 [5] Quinn et al. A chemiluminescence-based method for identification of histone lysine methyltransferase inhibitors. Mol Biosyst 6(5): 782-8. 2010. PMID: 20567762 [6] Baell,Holloway. New substructure filters for removal of pan assay interference compounds (PAINS) from screening libraries and for their exclusion in bioassays. J Med Chem. 53(7):2719-40. 2010. PMID: 20131845 NIH Molecular Libraries Probe Production Network [MLPCN] NIH Chemical Genomics Center [NCGC] Structural Genomics Consortium (SGC) NIH Grant: 5U54 MH084681-02
To each well of a 1,536w plate, 2ul of BAZ2B protein (final 50nM) and 1ul biotinylated histone peptide acetylated at Lys14 [b-H3(5-23)K14Ac] (final 50nM) were added in 1x PBS buffer, pH 7.4, containing 0.01% Tween-20, using a nanoliter dispenser. Formation of a protein-peptide complex proceeded at room temperature for 30 min. A Kalypsys pin-tool was employed to transfer 23 nL of library compound solution in DMSO to each well. Following a 30 min incubation of the protein-peptide complex with compounds at room temperature, a mixture of 40 ug/mL each streptavidin-coated donor and nickel chelate acceptor AlphaScreen beads (final 10 ug/mL) were added in a 1ul dispense for a final volume of 4ul. A brief centrifugation followed (1000rpm, 1 min) and were then incubated protected from the light for 20 min at room temperature. Plates were read on an EnVision multilabel plate reader using the 1,536 plate HTS AlphaScreen aperture (excitation time 80 ms, measurement time 240 ms).
A general note: Quantitative high-throughput screening tests each substance at several concentrations.
`Cc1cccc(COc2ccccc2/C=N/Nc2ccc([N+](=O)[O-])cc2)c1`: the “activity change, negative = inhibition” value was 5.05%.
Still for that read-out and setting: the value for `CCCC(=O)Nc1cc2nn(-c3ccccc3)nc2cc1C` was 2.37%.
Still for that read-out and setting: to `Cc1cc(OCCCCOc2ccc(C#N)cc2)ccc1[N+](=O)[O-]` belongs 0.416%.
In the case of `C#CCOCCOCCOCCNc1nc(N2CCN(C(=O)[C@H](CCC(=O)O)n3cc(C(N)CO)nn3)CC2)nc(N2CCN(C(=O)[C@H](CCCCN)n3cc(C(N)[C@H](C)CC)nn3)CC2)n1` (stereo partly drawn), the Potency was 14.1 µM (active).
Take `Cc1cccc(CCNC(=O)c2ccc3c(c2)nc2n3CCC(C)C2)c1` (stereo not drawn): the “activity change, negative = inhibition” value is 1.78%.
The same measure, in the same setting: to `O=C(NCc1cccnc1)c1cn(-c2ccccc2)nc1-c1cccs1` belongs 5.33%; to `O=C(Cc1ccc(Cl)cc1)NCC(c1cccs1)S(=O)(=O)c1ccc(Cl)cc1` (stereo not drawn), 9.96%; to `CCCCN(C)S(=O)(=O)c1ccc(C(=O)Nc2sc3c(c2C(N)=O)CC(C)(C)NC3(C)C)cc1`, -0.53%.
The same measure, in the same setting: the value for `COc1ccc(OC)c(-c2noc(N3CCN(c4cc(Cl)ccc4C)CC3)n2)c1` was 0.334%.
With `COc1cccc(C(=O)Nc2ccc(N3CCCC3)cc2)c1`, the Potency is 31.6 µM (active).
As to `CCc1ccc(NC(=O)CCS(=O)(=O)c2cc3c(cc2Cl)NC(=O)CO3)cc1`, the “activity change, negative = inhibition” value was -4.74%.
Turning to `Cc1[nH]c2c(C(=O)N3CCCC(CCC(=O)NCc4ccccc4F)C3)cccc2c1C` (stereo not drawn), the Potency is 70.8 µM (active).
With `CCOC(=O)c1[nH]cnc1C(=O)NC1CCCCC1`, the Potency was 50.1 µM (active).
Consider `COc1cc(C2C(C(=O)c3ccc(C)o3)=C(O)C(=O)N2Cc2cccnc2)ccc1O` (stereo not drawn), for which the Potency was 56.2 µM (active).
Take `CCOC(=O)c1cc(-c2ccccc2)n(-c2cccc(C(=O)Nc3cc(OC)cc(OC)c3)c2)c1C`: the “activity change, negative = inhibition” value is -27.3%.
`COc1cnc(-c2ccccn2)nc1Oc1ccc(C(C)(C)C)cc1`: the Potency was 22.4 µM (active).
As for `N#Cc1ccc(CSc2nnc(-c3ccccn3)n2-c2ccc(Cl)cc2)cc1`, the Potency is 50.1 µM (active).
Turning to `O=C(CSc1nc(=O)[nH]c2c1CCCC2)Nc1cc(C(F)(F)F)ccc1Cl`, the “activity change, negative = inhibition” value is -4.05%.
The same measure, in the same setting: the value for `COc1ccc(Cl)cc1NC(=O)CCn1c(=O)c2cccn2c2ccccc21` was -12.5%.
The same measure, in the same setting: to `COc1cc2ccccc2cc1C(=O)Nc1cccc(-c2nc3ccccc3o2)c1` belongs 1.7%; to `CCN(CC)c1ccc(NC(=O)CN2C(=O)NC3(CCc4ccccc43)C2=O)cc1` (stereo not drawn), 7.07%.
The same measure, in the same setting: the value for `O=C(NCCc1ccc(Cl)cc1)c1cccc(N2CCCC2=O)c1` was -0.783%; that for `Cc1[nH]c2ccc(C(=O)N3CCN(C)CC3)cc2c1C` was -22.3%; that for `COc1ccc(Cl)cc1NC(=O)CSc1nc(-c2cccs2)cc(C(F)(F)F)n1` was 4.09%.
For `CCOC(=O)/C(C#N)=C/c1ccc(N2CCN(Cc3ccccc3)CC2)cc1`, the “activity change, negative = inhibition” value is 32.5%.
For `CCN(CC)S(=O)(=O)c1ccc(C(=O)N=c2sc3cccc(OC)c3n2C)cc1`, the “activity change, negative = inhibition” value was -2.25%.
Consider `Cc1ccccc1C(=O)N1CCN(c2ccc(NC(=O)c3cccs3)cc2)CC1`, for which the “activity change, negative = inhibition” value was -32.9%.
On the same count and under the same terms, the value for `COc1cc(OC)c(NC(=O)c2cnc(N3CCCC3)nc2C)cc1Cl` was -6.13%; that for `CC1CCN(S(=O)(=O)c2ccc3c(c2)N(CC(=O)NCCc2ccccc2)C(=O)CO3)CC1` was -21.3%.
For `COc1ccccc1CNc1ccc(-c2nc(-c3ccccc3C)no2)cc1[N+](=O)[O-]`, the “activity change, negative = inhibition” value was -15%.
On the same count and under the same terms, the value for `Cc1cc2nc(C)n(CCCNC(=O)Nc3ccccc3)c2cc1C` was 5.12%.
The same measure, in the same setting: the value for `CCc1nnc(SCc2nc(-c3cccc(C)c3)oc2C)c2cc3sc(C)cc3n12` was -3.25%; that for `O=C(NCCN1C(=O)C2C3C=CC(C3)C2C1=O)Nc1ccccn1` (stereo not drawn) was 9.03%.
As to `O=C(CSc1nccn1Cc1ccc(Cl)cc1)NCc1ccccc1`, the “activity change, negative = inhibition” value was -25.4%.
The same measure, in the same setting: the value for `Cc1cc2nn(-c3ccc(Cl)cc3)nc2cc1NC(=O)C(C)C` was 0.62%.
For the compound `CCCOc1ccc2c3c(c(=O)oc2c1OCCC)CCC3`, the “activity change, negative = inhibition” value is 21.5%.
Same read-out and setting: the value for `Cc1ccccc1Cn1nc(C)c(NC(=O)c2cc(-c3ccc(F)cc3)on2)c1C` was 2.54%.
In the case of `CCOc1ccc(CNC(=O)c2ccc(CS(=O)c3ccccc3)o2)cc1` (stereo not drawn), the “activity change, negative = inhibition” value is -17.4%.
Regarding `Cc1ccccc1S(=O)(=O)N1[C@@H](c2cccc(Cl)c2)C(C(=O)O)=CC[C@H]1c1ccc(Cl)cc1`, the Potency is 79.4 µM (active).
Turning to `O=C(Cn1nc(Cc2cccnc2)c2ccccc2c1=O)N1CCN(c2ccccc2F)CC1`, the “activity change, negative = inhibition” value was -14%.
Still for that read-out and setting: to `Cc1nn(C(C)C(=O)NCCC2=CCCCC2)c(=O)c2nn(-c3ccccc3)c(C)c12` (stereo not drawn) belongs -18.5%.
On the same count and under the same terms, to `Cc1ccc(S(=O)(=O)N(Cc2nc(-c3ccc(Cl)cc3)no2)C2CCCCC2)cc1` belongs -2.47%.
Still for that read-out and setting: the value for `Cc1sc2nc(CSCC(=O)NC3CCCCC3)[nH]c(=O)c2c1C` was 9.45%.
`COc1cc(/C=N/NC(=O)c2ccc(N3CCCC3=O)cc2)ccc1O`: the “activity change, negative = inhibition” value was -3.64%.
In the case of `COC(=O)c1ccccc1NC(=O)c1cc(-c2ccccc2O)no1`, the “activity change, negative = inhibition” value was -17.4%.
The same measure, in the same setting: to `CC(=O)NCC(=O)N1CCCC(C(=O)c2ccc3c4c(cccc24)CC3)C1` (stereo not drawn) belongs -9.91%.
Still for that read-out and setting: the value for `Cc1cc(F)ccc1S(=O)(=O)N1CCCOC1CNC(=O)C(=O)NCCC1=CCCCC1` (stereo not drawn) was 1.88%.
In the case of `Cc1ccc(CN2CCN(c3ncccn3)CC2)c(C)c1`, the Potency is 50.1 µM (active).
